The text below walks through data of publication PMC7862700, “An all-to-all approach to the identification of sequence-specific readers for epigenetic DNA modifications on cytosine”.

What all share (test): DAPPL (digital affinity profiling via proximity ligation, sequencing); 10 mM Tris-HCl pH 7.5, 50 mM NaCl, 1 mM DTT, 4% glycerol, room temperature, 30 min; GST-TFs on glutathione beads, 16-mer random dsDNA library, 0.1% formaldehyde crosslink after washing; high values mean tight binding
Conditions in all cases: protein: recombinant; tags: N-terminal GST; dsDNA, one strand shown

For assay [1], the target named is T1, ELK1 (Homo sapiens, UniProt P19419 1-428).
T1 sequence: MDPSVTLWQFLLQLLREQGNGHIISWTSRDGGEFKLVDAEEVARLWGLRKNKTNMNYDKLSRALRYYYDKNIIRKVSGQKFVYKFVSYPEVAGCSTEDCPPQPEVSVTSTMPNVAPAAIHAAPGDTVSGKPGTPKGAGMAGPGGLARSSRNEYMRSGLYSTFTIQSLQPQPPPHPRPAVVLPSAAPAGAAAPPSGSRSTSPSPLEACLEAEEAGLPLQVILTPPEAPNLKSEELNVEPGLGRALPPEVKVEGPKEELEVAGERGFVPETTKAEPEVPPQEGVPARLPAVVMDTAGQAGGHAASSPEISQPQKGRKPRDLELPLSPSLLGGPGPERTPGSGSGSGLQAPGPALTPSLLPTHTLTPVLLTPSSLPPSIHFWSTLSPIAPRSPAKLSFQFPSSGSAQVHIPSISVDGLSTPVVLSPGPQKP
The method in brief: (§1)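 GST fusions of human transcription factors were expressed in yeast and captured with glutathione beads. Once given DNA barcodes and pooled alongside a tag-only sample, they were incubated for 30 min at room temperature with 200 nmole of a random double-stranded 16-mer DNA library in Tris/NaCl/DTT/glycerol buffer, then washed, crosslinked (0.1% formaldehyde), proximity-ligated, PCR-amplified and sequenced on an Illumina NextSeq500. The binding signal of each hexamer is its read frequency for a factor divided by its frequency for the tag-only sample.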

Assay [2] deals with T2, GABPA (Homo sapiens, UniProt Q06546 1-454).
T2 sequence: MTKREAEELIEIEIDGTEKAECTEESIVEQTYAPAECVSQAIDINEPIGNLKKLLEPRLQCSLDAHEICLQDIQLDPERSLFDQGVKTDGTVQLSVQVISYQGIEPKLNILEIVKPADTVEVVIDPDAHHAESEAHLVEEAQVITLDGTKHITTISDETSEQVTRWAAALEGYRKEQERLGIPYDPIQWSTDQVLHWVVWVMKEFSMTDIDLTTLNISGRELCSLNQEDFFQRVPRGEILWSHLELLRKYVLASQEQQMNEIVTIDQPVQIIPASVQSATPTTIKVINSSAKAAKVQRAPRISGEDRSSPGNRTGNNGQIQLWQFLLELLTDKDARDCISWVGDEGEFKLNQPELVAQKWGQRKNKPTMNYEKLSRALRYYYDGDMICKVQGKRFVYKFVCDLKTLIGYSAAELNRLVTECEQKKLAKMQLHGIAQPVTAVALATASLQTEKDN
In short, it runs like this:
as §1

The target of assay [3] is T3, ERG (Homo sapiens, UniProt P11308 1-479).
T3 sequence: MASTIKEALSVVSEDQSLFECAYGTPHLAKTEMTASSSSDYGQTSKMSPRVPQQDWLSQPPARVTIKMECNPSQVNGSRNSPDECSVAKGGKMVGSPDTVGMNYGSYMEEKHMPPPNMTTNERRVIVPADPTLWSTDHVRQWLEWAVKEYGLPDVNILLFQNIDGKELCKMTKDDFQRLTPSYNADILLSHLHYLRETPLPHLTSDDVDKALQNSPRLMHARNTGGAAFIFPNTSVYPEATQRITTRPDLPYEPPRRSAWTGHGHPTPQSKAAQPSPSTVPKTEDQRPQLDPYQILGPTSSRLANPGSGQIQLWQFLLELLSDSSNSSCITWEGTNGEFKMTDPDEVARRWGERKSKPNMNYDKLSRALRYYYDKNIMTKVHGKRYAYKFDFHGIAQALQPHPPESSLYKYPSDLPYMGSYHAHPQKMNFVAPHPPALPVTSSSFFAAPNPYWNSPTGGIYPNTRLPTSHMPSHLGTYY
The method in brief: as §1

The target of assay [4] is T4, EHF (Homo sapiens, UniProt Q9NZC4 1-300).
T4 sequence: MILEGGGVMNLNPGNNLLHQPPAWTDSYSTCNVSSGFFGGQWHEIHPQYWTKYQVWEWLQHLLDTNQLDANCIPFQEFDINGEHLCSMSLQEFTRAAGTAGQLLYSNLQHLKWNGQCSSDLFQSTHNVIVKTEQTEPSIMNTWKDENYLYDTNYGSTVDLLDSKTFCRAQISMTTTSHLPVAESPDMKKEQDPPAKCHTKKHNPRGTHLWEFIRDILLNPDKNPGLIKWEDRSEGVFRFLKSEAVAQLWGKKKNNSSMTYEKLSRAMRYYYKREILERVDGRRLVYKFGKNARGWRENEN
In short, it runs like this: as §1

Assay [5] concerns the target SPIB (Homo sapiens, UniProt Q01892 1-262). In short, it runs like this:
as §1

Assay [6] deals with T5, FEV (Homo sapiens, UniProt Q99581 1-238).
T5 sequence: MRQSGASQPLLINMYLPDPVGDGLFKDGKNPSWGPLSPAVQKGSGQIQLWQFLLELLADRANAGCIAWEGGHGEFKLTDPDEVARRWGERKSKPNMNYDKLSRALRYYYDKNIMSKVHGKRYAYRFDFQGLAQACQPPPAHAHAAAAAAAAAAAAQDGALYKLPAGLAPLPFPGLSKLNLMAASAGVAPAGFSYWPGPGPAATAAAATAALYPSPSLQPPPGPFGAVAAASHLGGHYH
In short, it runs like this:
as §1

The target in assay [7] is ETV5 (Homo sapiens, UniProt P41161 1-510). In short, it runs like this:
as §1

Assay [8] has as its target ELF4 (Homo sapiens, UniProt Q99607 1-663). The method in brief: as §1
In assay [9] the target is T6, ETV2 (Homo sapiens, UniProt O00321 1-342).
T6 sequence: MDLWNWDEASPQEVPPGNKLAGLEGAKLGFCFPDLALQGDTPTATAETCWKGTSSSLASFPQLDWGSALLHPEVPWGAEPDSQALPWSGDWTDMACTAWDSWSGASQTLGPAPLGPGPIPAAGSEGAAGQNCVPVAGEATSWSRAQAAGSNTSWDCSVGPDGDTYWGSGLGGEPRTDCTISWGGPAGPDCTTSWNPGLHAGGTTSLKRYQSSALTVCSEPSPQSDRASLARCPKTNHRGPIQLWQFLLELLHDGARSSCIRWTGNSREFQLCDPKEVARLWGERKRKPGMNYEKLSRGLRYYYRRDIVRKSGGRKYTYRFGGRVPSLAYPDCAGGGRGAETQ
In short, it runs like this: as §1

Assay [10] concerns the target T7, ELF3 (Homo sapiens, UniProt P78545 1-371).
T7 sequence: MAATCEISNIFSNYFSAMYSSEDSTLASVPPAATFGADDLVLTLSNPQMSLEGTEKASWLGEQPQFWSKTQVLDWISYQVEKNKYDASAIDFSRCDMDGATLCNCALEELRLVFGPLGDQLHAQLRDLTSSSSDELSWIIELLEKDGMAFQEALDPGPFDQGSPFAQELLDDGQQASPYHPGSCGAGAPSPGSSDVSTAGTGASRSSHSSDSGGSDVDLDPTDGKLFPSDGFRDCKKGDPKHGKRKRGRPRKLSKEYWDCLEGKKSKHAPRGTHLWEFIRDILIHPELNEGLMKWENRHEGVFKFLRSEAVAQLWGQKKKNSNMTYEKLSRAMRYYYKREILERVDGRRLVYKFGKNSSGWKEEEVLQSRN
In short, it runs like this:
as §1

For assay [11], the target named is ETV1 (Homo sapiens, UniProt P50549 1-477). The method in brief:
as §1

Assay [12] addresses T8, SPDEF (Homo sapiens, UniProt O95238 1-335).
T8 sequence: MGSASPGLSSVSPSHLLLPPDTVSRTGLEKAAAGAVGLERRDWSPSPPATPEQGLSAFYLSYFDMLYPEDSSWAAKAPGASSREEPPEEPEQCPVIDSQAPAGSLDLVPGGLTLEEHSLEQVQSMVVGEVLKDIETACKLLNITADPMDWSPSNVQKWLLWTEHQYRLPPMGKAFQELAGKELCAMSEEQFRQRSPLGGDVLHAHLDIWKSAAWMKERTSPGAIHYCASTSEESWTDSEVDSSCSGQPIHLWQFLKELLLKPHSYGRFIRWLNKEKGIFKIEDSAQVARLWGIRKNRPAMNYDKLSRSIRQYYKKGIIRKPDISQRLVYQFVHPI
The method in brief: as §1

Sequence of SPIB (Q01892 whole entry): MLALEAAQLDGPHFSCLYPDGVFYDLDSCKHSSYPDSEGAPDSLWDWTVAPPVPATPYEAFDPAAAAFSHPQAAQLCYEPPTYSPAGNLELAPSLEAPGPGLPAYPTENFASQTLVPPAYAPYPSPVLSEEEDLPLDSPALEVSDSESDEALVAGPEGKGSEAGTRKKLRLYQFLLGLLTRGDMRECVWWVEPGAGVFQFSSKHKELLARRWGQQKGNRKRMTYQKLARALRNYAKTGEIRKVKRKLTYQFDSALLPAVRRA
Sequence of ETV5 (P41161 whole entry): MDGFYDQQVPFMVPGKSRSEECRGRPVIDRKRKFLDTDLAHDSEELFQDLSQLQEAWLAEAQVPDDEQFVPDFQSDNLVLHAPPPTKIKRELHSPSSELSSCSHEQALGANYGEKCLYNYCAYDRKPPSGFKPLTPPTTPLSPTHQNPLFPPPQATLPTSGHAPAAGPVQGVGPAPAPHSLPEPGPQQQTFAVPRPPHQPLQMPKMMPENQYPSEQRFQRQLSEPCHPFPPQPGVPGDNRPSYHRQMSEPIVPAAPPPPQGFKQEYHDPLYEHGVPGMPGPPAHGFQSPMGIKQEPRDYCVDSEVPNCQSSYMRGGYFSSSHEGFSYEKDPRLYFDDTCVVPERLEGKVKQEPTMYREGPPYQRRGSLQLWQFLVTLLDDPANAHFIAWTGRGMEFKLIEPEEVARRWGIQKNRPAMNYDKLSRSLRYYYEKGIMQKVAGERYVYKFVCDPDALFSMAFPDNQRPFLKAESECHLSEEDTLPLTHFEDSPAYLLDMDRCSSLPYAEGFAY
Sequence of ELF4 (Q99607 whole entry): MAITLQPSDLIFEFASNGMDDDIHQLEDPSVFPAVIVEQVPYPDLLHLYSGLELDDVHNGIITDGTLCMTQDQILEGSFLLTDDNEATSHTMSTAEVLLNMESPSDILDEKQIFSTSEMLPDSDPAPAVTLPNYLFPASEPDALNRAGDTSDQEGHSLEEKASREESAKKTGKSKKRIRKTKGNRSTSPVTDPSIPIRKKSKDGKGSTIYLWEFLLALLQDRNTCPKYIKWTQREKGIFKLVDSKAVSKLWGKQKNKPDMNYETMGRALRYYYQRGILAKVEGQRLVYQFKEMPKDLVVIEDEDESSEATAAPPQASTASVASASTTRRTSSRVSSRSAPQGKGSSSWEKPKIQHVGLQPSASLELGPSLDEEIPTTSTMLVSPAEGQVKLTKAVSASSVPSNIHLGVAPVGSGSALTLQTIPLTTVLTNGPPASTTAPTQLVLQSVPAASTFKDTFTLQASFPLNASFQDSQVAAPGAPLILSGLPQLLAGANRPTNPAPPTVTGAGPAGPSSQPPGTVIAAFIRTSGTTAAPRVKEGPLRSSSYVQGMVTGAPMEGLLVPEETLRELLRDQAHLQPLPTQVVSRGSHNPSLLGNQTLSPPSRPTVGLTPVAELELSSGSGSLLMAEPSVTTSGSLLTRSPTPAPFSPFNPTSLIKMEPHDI
Sequence of ETV1 (P50549 whole entry): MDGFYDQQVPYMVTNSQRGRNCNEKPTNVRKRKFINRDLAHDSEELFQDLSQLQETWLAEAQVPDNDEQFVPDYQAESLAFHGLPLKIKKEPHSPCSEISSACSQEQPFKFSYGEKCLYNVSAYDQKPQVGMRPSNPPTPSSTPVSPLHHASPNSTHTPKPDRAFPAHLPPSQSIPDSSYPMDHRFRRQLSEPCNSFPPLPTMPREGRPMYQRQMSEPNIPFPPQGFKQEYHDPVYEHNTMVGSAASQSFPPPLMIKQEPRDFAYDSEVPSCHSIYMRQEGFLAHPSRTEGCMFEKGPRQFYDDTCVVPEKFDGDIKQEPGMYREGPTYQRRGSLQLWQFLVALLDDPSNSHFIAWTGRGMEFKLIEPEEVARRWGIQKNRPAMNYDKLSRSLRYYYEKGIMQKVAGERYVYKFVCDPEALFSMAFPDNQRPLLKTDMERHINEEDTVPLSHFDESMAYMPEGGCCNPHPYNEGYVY

For the sequence GGTCAC, the binding signal in assay [1] was 1.02 fold enrichment (6-mer frequency, TF over GST control); in [2], 1.06 fold enrichment (6-mer frequency, TF over GST control); in assay [3], 1.01 fold enrichment (6-mer frequency, TF over GST control); in assay [4], 1.04 fold enrichment (6-mer frequency, TF over GST control); in assay [5] it was 1.02 fold enrichment (6-mer frequency, TF over GST control); in assay [6], 1.04 fold enrichment (6-mer frequency, TF over GST control). The binding signal in assay [7] was 1 fold enrichment (6-mer frequency, TF over GST control); in assay [8] it was 1.03 fold enrichment (6-mer frequency, TF over GST control); in assay [9], 1.15 fold enrichment (6-mer frequency, TF over GST control); in assay [10], 1.05 fold enrichment (6-mer frequency, TF over GST control); in assay [11], 1.02 fold enrichment (6-mer frequency, TF over GST control); in assay [12], 1.05 fold enrichment (6-mer frequency, TF over GST control).
